About 4,100 (7.5%) of roughly 55,000 […] were called active. No stated cut-off is given here; in the data, active = GI50 up to about 1.1 µM and inactive = higher. A selection follows. Measured potencies and affinities stand elsewhere.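 Exposure lasted 48 hours, with cells grown in 96-well plates and compounds tested at five concentrations. GI50: concentration for 50% inhibition of growth.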
System: SF-539
Assay: NCI tumour cell line growth inhibition, 48 h

| Substance | GI50 |
| --- | --- |
| [Bis(aminomethyl)tetramethylenesilane]dichloropaltinum(II), CHEMBL2146205 | 20.5 µM |
| [Bis(aminomethyl)pentamethylenesilane]tetrachloropaltinum(IV), CHEMBL2146204 | 0.558 µM |
| [Bis(aminomethyl)diethylsilane]tetrachloroplatinum(IV), CHEMBL2146203 | 2.49 µM |
| [Bis(aminomethyl)tetramethylenesilane]tetrachloropaltinum(IV), CHEMBL2146189 | 2.18 µM |
| [Bis(aminomethyl)dimethylsilane]dichloroplatinum (II), CHEMBL2146201 | 23.4 µM |
| cis-Bis[[(trimethylsilyl)methyl]amino]tetrachloroplatinum(IV), CHEMBL2146191 | 4.24 µM |
| [Bis(aminomethyl)dimethylsilane]tetrachloroplatinum(IV), CHEMBL2146190 | 4.99 µM |
| [Bis(aminomethyl)pentamethylenesilane]dichloropaltinum(II), CHEMBL2146202 | 1.48 µM |
| mu-(1,7-nanodiamine-N,N')bis-(cis-aminedichloroplatimum (II)), CHEMBL2146215 | 27.4 µM |
| CISPLATIN, CHEMBL11359 | 1.66 µM |
| [Bis(aminomethyl)ethylmethylsilane]tetrachloroplatinum(IV), CHEMBL2146192 | 3.05 µM |
